Only some compounds are listed: those with a hit (about 1.1% of all), similar ones and a draw of the others.
PLK1 PBD inh = blocks phosphopeptide binding to human Plk1 polo box domain | P53350 | Plk1 PBD phosphopeptide binding, fluorescence polarization | inhibition, %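 (tested at about 20 µM)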 | 97,000 tested, 0.13% active | AID 693; in the data active = inhibition above about 34%, passing the limit was not always enough
Target sequence (P53350 whole entry, looked up, the tested form may be a part): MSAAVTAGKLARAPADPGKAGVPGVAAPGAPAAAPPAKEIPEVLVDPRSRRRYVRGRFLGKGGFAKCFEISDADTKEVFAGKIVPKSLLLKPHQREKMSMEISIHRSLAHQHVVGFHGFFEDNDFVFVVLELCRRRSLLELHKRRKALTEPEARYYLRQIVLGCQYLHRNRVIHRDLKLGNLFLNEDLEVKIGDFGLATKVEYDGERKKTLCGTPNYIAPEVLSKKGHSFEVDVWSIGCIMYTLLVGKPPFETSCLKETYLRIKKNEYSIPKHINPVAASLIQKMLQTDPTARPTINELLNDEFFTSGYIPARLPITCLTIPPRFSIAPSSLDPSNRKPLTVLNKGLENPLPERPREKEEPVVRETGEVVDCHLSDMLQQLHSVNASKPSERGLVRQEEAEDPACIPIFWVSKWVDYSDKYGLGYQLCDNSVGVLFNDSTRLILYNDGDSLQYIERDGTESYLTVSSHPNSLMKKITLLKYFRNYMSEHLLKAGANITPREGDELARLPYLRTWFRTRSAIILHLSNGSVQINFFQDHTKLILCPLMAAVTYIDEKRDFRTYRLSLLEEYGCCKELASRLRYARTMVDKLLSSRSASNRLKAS
Mac1 fbg enh = enhancers of human CD11b/CD18 binding to fibrinogen. activation, % at 10 µM. P05107+P11215. 93,000 tested, 0.07% active. K562 CD11b/CD18 adhesion to fibrinogen, ATPlite luminescence;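 active = 10 µM primary screen giving 50% or more activity, confirmed by 40% or more on retest at that dose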
PLK1 kinase inh = PLK1 (human) kinase inhibition; P53350; inhibition, % at 10 µM; 97,000 tested, 0.53% active; recombinant PLK1 kinase, TR-FRET peptide phosphorylation;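 active = inhibition of 50% or more in the single-concentration screen; inactive = inhibition below 50%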;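 note: 0% = DMSO max control and 100% = H-89 dihydrochloride min control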
Calb biofilm kill = kills Candida albicans biofilms; C. albicans biofilm + clotrimazole, Alamar Blue; inhibition, % at 6 µM; 85,000 tested, 0.14% active; AID 834;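 active = inhibition above 20%; inactive = inhibition below 20%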;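 note: preformed 24 hr biofilms exposed to compound for 48 hr; 0% = biofilm without compound and 100% = blank killed by clotrimazole plus chlorhexidine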
Mac1 fbg inh = inhibitors of human CD11b/CD18 binding to fibrinogen; K562 CD11b/CD18 adhesion to fibrinogen, ATPlite luminescence; Mn2+ added to activate the integrin; inhibition, % at 10 µM; 93,000 tested, 0.54% active;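 active = primary inhibition of 50% or more at 10 µM, then 40% or more on retest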
PLK1 inh conf = PLK1 (human) kinase inhibition, confirmed. AID 744. shares compounds with PLK1 kinase inh. 210 tested, 20% active. inhibition, % at 10 µM. recombinant PLK1 kinase, TR-FRET peptide phosphorylation;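 active = inhibition at or above 50% in each of two repeat confirmation tests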;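 note: 0% = DMSO max control and 100% = H-89 kinase-blocked min control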
TR-FRET interf = Plk1 assay compound interference counter-screen hit; shares compounds with PLK1 kinase inh; Plk1 TR-FRET assay interference, compound added post-reaction; inhibition (interference), % at 10 µM; 210 tested, under 10 active; AID 756;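 active = both duplicate runs show 50% or greater inhibition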;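 note: 0% = DMSO max control and 100% = H-89 min control inhibited reaction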
An asterisk follows results filed as active.

How did O=C(/C=C/c1cccs1)Nc1ccc(Br)cn1 do in these assays?
Mac1 fbg enh: 12; Mac1 fbg inh: 18

What do the screens show for `CCn1c(SC)nnc1-c1c[nH]c2ccccc12`?
PLK1 PBD inh: -4; Mac1 fbg enh: 2; PLK1 kinase inh: 77*; Calb biofilm kill: 5; Mac1 fbg inh: -9; PLK1 inh conf: -6; TR-FRET interf: -52

Results for O=c1[nH]cnc2sc(-c3ccccc3)cc12 ?
PLK1 PBD inh: -23; Mac1 fbg enh: 0; PLK1 kinase inh: 78*; Calb biofilm kill: 3; Mac1 fbg inh: 5; PLK1 inh conf: 68*; TR-FRET interf: -44

What do the screens show for `COC(=O)c1sc2nc[nH]c(=O)c2c1C`?
PLK1 PBD inh: 12; Mac1 fbg enh: 3; PLK1 kinase inh: 74*; Mac1 fbg inh: 4; PLK1 inh conf: 71*; TR-FRET interf: -49

How did O=C(CSCc1ccc(F)cc1)N1CCOCC1 do in these assays?
PLK1 PBD inh: 28; Mac1 fbg enh: 0; PLK1 kinase inh: 115*; Calb biofilm kill: 2; Mac1 fbg inh: -6; PLK1 inh conf: -7; TR-FRET interf: -52

Results for O=C(c1ccco1)N1CCN=C1SCc1ccccc1F ?
PLK1 PBD inh: 14; Mac1 fbg enh: -1; PLK1 kinase inh: 78*; Calb biofilm kill: 6; Mac1 fbg inh: 16; PLK1 inh conf: -9; TR-FRET interf: -59

What do the screens show for `CC(C)Cc1nc2n[nH]c(N)c2c2c1COC(C)(C)C2`?
PLK1 PBD inh: -35; Mac1 fbg enh: -1; PLK1 kinase inh: 75*; Calb biofilm kill: 5; Mac1 fbg inh: 0; PLK1 inh conf: inconclusive; TR-FRET interf: -54

What do the screens show for `CCOC(=O)c1c(-c2ccncc2)csc1N`?
PLK1 PBD inh: 7; Mac1 fbg enh: 3; PLK1 kinase inh: 70*; Calb biofilm kill: 5; Mac1 fbg inh: -4; PLK1 inh conf: 66*; TR-FRET interf: -49

Results for Cc1cc(N2CCC(C)CC2)nc(SCC(=O)c2ccccc2)n1 ?
PLK1 PBD inh: -15; PLK1 kinase inh: -17; Calb biofilm kill: 8

How did Cc1ccc(Nc2c([N+](=O)[O-])c(=O)n(C)c3ccccc23)cc1C do in these assays?
PLK1 PBD inh: 9; Mac1 fbg enh: -4; PLK1 kinase inh: -10; Mac1 fbg inh: 5

Results for COc1ccc(CN(C(=O)c2ccco2)c2ccccc2)cc1 ?
PLK1 PBD inh: -5; PLK1 kinase inh: -8; Calb biofilm kill: 7

What do the screens show for `COCCNC(=O)CS(=O)Cc1nc(-c2ccc(OC)cc2)oc1C` (stereo not given)?
PLK1 PBD inh: -6; Mac1 fbg enh: -1; PLK1 kinase inh: 71*; Calb biofilm kill: 5; Mac1 fbg inh: -7; PLK1 inh conf: -3; TR-FRET interf: -53

Results for CCn1c(SCc2ccc(C(=O)OC)o2)nnc1-c1c[nH]c2ccccc12 ?
PLK1 PBD inh: 23; Mac1 fbg enh: -1; PLK1 kinase inh: 73*; Calb biofilm kill: 3; Mac1 fbg inh: 1; PLK1 inh conf: -8; TR-FRET interf: -59

How did COCCn1c(SCC(=O)Nc2sccc2C(N)=O)nc2cc(Cl)ccc2c1=O do in these assays?
PLK1 PBD inh: -11; Mac1 fbg enh: -2; PLK1 kinase inh: 10; Calb biofilm kill: 7; Mac1 fbg inh: -12

What do the screens show for `Cc1nc2ccc(NC(=O)c3cccs3)cc2c(=O)n1Cc1ccc(Cl)cc1`?
PLK1 PBD inh: -18; Mac1 fbg enh: -7; PLK1 kinase inh: 123*; Mac1 fbg inh: 79; PLK1 inh conf: -1; TR-FRET interf: -49

Results for N#Cc1c(-c2ccc3c(c2)OCO3)csc1N ?
PLK1 PBD inh: 8; Mac1 fbg enh: 1; PLK1 kinase inh: 72*; Calb biofilm kill: 6; Mac1 fbg inh: -4; PLK1 inh conf: 66*; TR-FRET interf: -54

What do the screens show for `CCCCc1nc2n[nH]c(N)c2c2c1CSC(C)(C)C2`?
PLK1 PBD inh: -5; Mac1 fbg enh: -2; PLK1 kinase inh: 70*; Calb biofilm kill: -2; Mac1 fbg inh: -7; PLK1 inh conf: 36; TR-FRET interf: -46

What do the screens show for `CCc1nnc(NC(=O)CN2CCN(c3ccc(Cl)cc3)CC2)s1`?
PLK1 PBD inh: 9; PLK1 kinase inh: -13; Calb biofilm kill: 5

What do the screens show for `Cc1ccc(-c2nc(CS(=O)CC(=O)NCCN(CC(C)C)CC(C)C)c(C)o2)cc1` (stereo not given)?
PLK1 PBD inh: -1; Mac1 fbg enh: 3; PLK1 kinase inh: -13; Calb biofilm kill: -2; Mac1 fbg inh: 2

How did CCOC(=O)C1CCN(C(=O)CN(c2ccc(OC)cc2)S(=O)(=O)c2c(C)nn(C)c2C)CC1 do in these assays?
PLK1 PBD inh: 14; Mac1 fbg enh: 4; PLK1 kinase inh: 73*; Calb biofilm kill: -3; Mac1 fbg inh: -10; PLK1 inh conf: -7; TR-FRET interf: -60

What do the screens show for `Cc1ccc2c(c1)/C(=N/OC(=O)c1ccc(F)cc1)CCS2`?
PLK1 PBD inh: -27; PLK1 kinase inh: 124*; PLK1 inh conf: -3; TR-FRET interf: -42

How did Cc1cccc(NC(=S)NN(Cc2ccccc2)c2ccccc2)c1C do in these assays?
PLK1 PBD inh: -9; Mac1 fbg enh: -4; PLK1 kinase inh: -4; Mac1 fbg inh: 1

Results for COc1ccc(NC(=O)NC23CC4(C)CC(C)(CC(C)(C4)C2)C3)cc1OC ?
Mac1 fbg enh: -4; Mac1 fbg inh: 79

What do the screens show for `Cc1sc2ncnc(N3CCC(C)CC3)c2c1C`?
PLK1 PBD inh: 4; PLK1 kinase inh: -10; Calb biofilm kill: 4

How did CC1CCc2c(nc3sc4c(c3c2N)CCCC4)C1 (stereo not given) do in these assays?
Mac1 fbg enh: -3; Mac1 fbg inh: 4

What do the screens show for `CCOC(=O)C(NCCc1ccccc1F)(NC(C)=O)C(F)(F)F` (stereo not given)?
Mac1 fbg enh: 1; Mac1 fbg inh: -12

How did O=C(c1ccc(F)cc1)N1CCN(c2cc(=O)[nH]nc2-c2ccccc2)CC1 do in these assays?
PLK1 PBD inh: -11; PLK1 kinase inh: 125*; PLK1 inh conf: -12; TR-FRET interf: -53

Results for Cc1c(C(=O)OC(C)C)sc2nc[nH]c(=O)c12 ?
PLK1 PBD inh: 7; Mac1 fbg enh: -1; PLK1 kinase inh: 77*; Calb biofilm kill: 3; Mac1 fbg inh: 0; PLK1 inh conf: 69*; TR-FRET interf: -50

From PubChem
